# Test results published in PubChem BioAssay AID588398 (Broad Institute, 2011).
# The whole screen tested about 1,200 compounds, of which about 110 (9.2%) were called active. About 8% were inconclusive and are not listed.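 Rule for the calls: active = pathway reporter half-maximal dose under half the control reporter's, or control reporter unaffected while pathway reporter is inhibited; inconclusive = either signal flat at 30 to 70% inhibition or poorly fitted; inactive = the rest.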 The list is a sample of the results. Entries with a potency or affinity are not part of this list.
# Test: TES1-eGFP NF-kB reporter inhibition versus Tet-On dsRED, dose response, selectivity assay for LMP1 NF-kB inhibitor project, imaging, HEK293T, dual-color eGFP/dsRED, cherry-picks (AID 588398)
# Settings: 48 h; HEK293T Tet-On dsRED counter-screen channel, at 19.5 µM (top of the series)
row,SMILES,outcome
1,CC1(C)CN(Cc2ccccc2)C(=O)[C@H]1CC(=O)Nc1ccccc1,inactive
2,CC(=O)c1ccccc1OCC(=O)Nc1cccc(S(=O)(=O)N2CCCC2)c1,inactive
3,Cc1ccc(C(=O)Nc2cccc(C(F)(F)F)c2)cc1Nc1ncnc2nc[nH]c12,inactive
4,CC(=O)Nc1ccc(C=NNc2nnc(NN=Cc3ccc(NC(C)=O)cc3)c3ccccc23)cc1,inactive
5,Cc1ccnc(NC(=O)c2cccc(NC(=O)c3ccc(Cl)c(Cl)c3)c2)c1,inactive
6,COc1ccc(NC(=O)COC(=O)/C=C/c2ccc(OC)c(S(=O)(=O)N3CCOCC3)c2)cc1,inactive
7,COc1ccc(C=C2CS(=O)(=O)CC(=Cc3ccc(OC)cc3)C2=O)cc1,inactive
8,COC(=O)[C@@]1(Cc2ccccc2)[C@H]2C(=O)N(Cc3ccccc3)C(=O)[C@H]2[C@H]2CN=C(SCc3ccc(Cl)cc3)N21,inactive
9,CCOc1ccc(NC(=S)N=Nc2c(O)[nH]c3ccccc23)cc1,inactive
10,CC(NC(=O)CNC(=O)OCc1ccccc1)C(=O)N1CC(O)CC1C(=O)OCc1ccccc1 (stereo not drawn),inactive
11,CCN1CCN(Cc2ccc(NC(=O)c3ccc(C)c(NC(=O)c4cccc5[nH]ccc45)c3)cc2C(F)(F)F)CC1,inactive
12,Cc1ccc(C)c(Cn2c(O)c(N=NC(=S)Nc3ccccc3F)c3ccccc32)c1,inactive
13,COc1cc(OC)cc(-c2cc3nc(C)c(CCC(=O)O)c(C)n3n2)c1,inactive
14,O=C(C[n+]1ccccc1)N/N=C/c1ccc(O)cc1,inactive
15,C#CCN(C[C@@H]1[C@@H](OC(=O)NCc2ccccc2F)[C@@H](OC(=O)NCc2ccccc2F)Cn2c(=O)ccc(=O)n21)S(=O)(=O)c1ccc(C)cc1,inactive
16,Cc1ccnc(NC(=O)c2ccc(OCC3CCCO3)cc2)c1 (stereo not drawn),inactive
17,Cc1ccc(-n2c(=O)c3c(c4cc(C)ccc4n3C)n(CC(=O)NCC3CCCO3)c2=O)cc1 (stereo not drawn),inactive
18,CCOc1ccc(C(=O)NC(=S)N(Cc2ccccc2)Cc2ccccc2)cc1,inactive
19,O=C(Nc1cc(Cl)ccc1Cl)C1Cc2ccccc2O/C1=N\O (stereo not drawn),inactive
20,CCOC(=O)c1sc2nc(C)nc(NCc3ccccc3)c2c1C,inactive
21,COc1ccc(CN2C(=O)c3cccnc3C2Nc2cc(Cl)ccc2OC)cc1 (stereo not drawn),inactive
22,CCC(=O)NC(c1cc(Cl)c2cccnc2c1O)C1CC1 (stereo not drawn),inactive
23,CC(=O)NC(c1ccc(Cl)cc1Cl)c1ccc2cccnc2c1O (stereo not drawn),inactive
24,CCC(=O)NC(c1ccc(C)cc1)c1cc(Cl)c2cccnc2c1O (stereo not drawn),inactive
25,CN(C)S(=O)(=O)c1ccc(Cl)c(C(=O)NCCNC(=O)c2cc(S(=O)(=O)N(C)C)ccc2Cl)c1,inactive
26,CCNc1nc(CN2CCOCC2)nc2sc3c(c12)CCC3,inactive

row,SMILES,outcome
1,Cc1nn(-c2ccccc2)c(Cl)c1C(=O)N1CCN(c2ncnc3c2cnn3-c2ccccc2)CC1,inactive
2,O=c1nc(N/N=C/C=C/c2ccccc2)cn[nH]1,inactive
3,CN(CCNC(=O)C1CCN(S(=O)(=O)N2CCOCC2)CC1)CCc1ccccc1,inactive
4,O=C(N/N=C/c1cc2c3c(c1O)CCCN3CCC2)c1ccccc1O,inactive
5,CCOC(=O)C1CCN(S(=O)(=O)Cc2ccccc2)C1=O (stereo not drawn),inactive
6,CCOC(=O)CCSc1nc(N2CCOCC2)c2c(c1C#N)CC(C)(C)OC2,inactive
7,COc1ccc(C=NNc2nc3ccccc3s2)cc1,inactive
8,C(=Cc1nc2ccccc2o1)c1ccc2c(c1)OCO2,inactive
9,c1ccn2cc(-c3ccc4c(c3)OCCO4)nc2c1,inactive
10,CC1CCN(CCOc2ccc(C(=O)c3ccccc3)cc2)CC1,inactive
11,CCC(C)[C@H](NC(=O)NCc1cccnc1)C(=O)OC (stereo partly drawn),inactive
12,CCOc1ccc(Nc2ncnc3ccc([N+](=O)[O-])cc23)cc1,inactive
13,Cc1cc(C(=O)COc2cccnc2[N+](=O)[O-])c(C)n1-c1ccccc1F,inactive
14,O=C1CCCCC1Sc1nnc(-c2ccc3c(c2)OCO3)o1 (stereo not drawn),inactive
15,C=CCn1c(=O)/c(=C/c2ccc(Cl)cc2)s/c1=C(\C#N)c1nnc2n1CCCCC2,inactive
16,Cc1ccc(OCC(=O)NNC(=S)NC(=O)C2CCCCC2)c(C)c1,inactive
17,Cc1cc(NC(=O)c2ccc(C)s2)n(-c2nc3ccccc3[nH]2)n1,inactive
18,COc1ccc(OC)c(NC(=O)COC(=O)COc2ccc(Nc3ccccc3)cc2)c1,inactive
19,C(=Cc1cnc2ccccc2n1)c1ccc2c(c1)OCO2,inactive
20,CCOc1ccc(NC(=O)c2ccc(N3CC4CC(C3)c3cccc(=O)n3C4)c(NC(=O)c3cccnc3)c2)cc1 (stereo not drawn),inactive
21,COc1ccc(N2C(=O)C(Cl)=C(NCc3ccccc3)C2=O)cc1,inactive
22,Cc1ccc(S(=O)(=O)N2CCN(C(=O)COC(=O)COc3ccc(Cl)cc3)CC2)c(C)c1,inactive
23,CCOc1ccccc1/C=C/c1onc(C)c1S(=O)(=O)N1CCC(C(=O)N(CC)CC)CC1,inactive
24,CCOC(=O)N1CCC(NC(=O)C2CCCN(Cc3nc(-c4cccc(Cl)c4)oc3C)C2)CC1 (stereo not drawn),inactive
25,COc1ccc(S(=O)(=O)N2CCCCCC2)cc1C(=O)OCc1cccc(OC)c1OC,inactive
26,Fc1cccc(Cl)c1/C=N/n1c(-c2cccnc2)n[nH]c1=S,inactive

row,SMILES,outcome
1,CC(=O)c1cccc(NC(=O)Nc2ccc(C(=O)N3CCOCC3)cc2)c1,inactive
2,O=C(c1ccccc1Br)N1CCN(Cc2ccc3c(c2)OCO3)CC1,inactive
3,CCC(=O)NC(c1ccc(Cl)cc1Cl)c1ccc2cccnc2c1O (stereo not drawn),inactive
4,CC(=O)NC(c1ccc(Cl)cc1)c1ccc2cccnc2c1O (stereo not drawn),inactive
5,Cc1ccc2[nH]c3c(c2c1)CCCC3NC(=O)CCl (stereo not drawn),inactive
6,Cc1cccc(-n2c(O)c(C=Nc3c(C)n(C)n(-c4ccccc4)c3=O)c3ccccc3c2=O)n1,inactive
7,CC(=O)OC1CCC2(C)C(CCC3C4CC=C(C(C)=O)C4(C)OC(=O)CC32)C1 (stereo not drawn),inactive
8,O=C1NC(=O)/C(=C\c2ccc(OCc3cccc(C(=O)O)c3)c(Cl)c2)N1,inactive
9,CN1CCN(C(=O)C2=C[C@@H](C(C)(C)C)C[C@@H](OCc3ccc(CO)cc3)O2)CC1,inactive
10,COc1ccc(N2CCN(CCNC(=O)CCCn3c(=O)[nH]c4cc(Cl)ccc4c3=O)CC2)cc1,inactive
11,CCn1c2ccccc2c2cc(/C=N/NC(=O)c3ccncc3)ccc21,inactive
12,CCn1c2ccccc2c2cc(/C=N/NC(=O)c3cc(O)cc(O)c3)ccc21,inactive
13,CCn1c(SC(C)C)nnc1-c1c[nH]c2ccccc12,inactive
14,CC1CC(C)C(=O)C(C(CC2CC(=O)NC(=O)C2)OC(=O)CC(=O)c2ccccc2)C1 (stereo not drawn),inactive
15,COc1cc(C(c2sc3nc(C)nn3c2O)N2CCc3ccccc3C2)cc(OC)c1OC (stereo not drawn),inactive
16,CCOc1ccccc1NC(=O)Cn1c(=O)sc2ccccc21,inactive
17,O=C(NC(c1ccc(Cl)cc1)c1cc(Cl)c2cccnc2c1O)c1cccnc1 (stereo not drawn),inactive
18,CCOc1cc(Br)cc(/C=N/NC(=O)c2cccnc2)c1O,inactive
19,Cc1cc(N2CCOCC2)c2c(N)c(Br)cc(C)c2n1,inactive
20,CC1CC(C)CN(S(=O)(=O)c2ccc(NC(=O)CCN3C(=O)C4CC=CCC4C3=O)cc2)C1 (stereo not drawn),inactive
21,CCN(CC)S(=O)(=O)c1cccc(-n2c(O)c(C=Nc3ccccc3C(=O)O)c3ccccc3c2=O)c1,inactive
22,Cn1cc(SCC(=O)NCC2CCCO2)c2ccccc21 (stereo not drawn),inactive
23,Cc1ccc(CN2C(=O)CCC2C(=O)NCCCN2CCC(C)CC2)cc1 (stereo not drawn),inactive
24,O=Cc1ccc(-c2cccs2)s1,inactive
25,COc1ccc(NC(=O)CCS(=O)(=O)c2ccc3c(c2)CCN3C(C)=O)cc1,inactive
26,C=CCn1c(C)c(C(C)=O)c(N2CCN(C(c3ccccc3)c3ccccc3)CC2)nc1=S,inactive

row,SMILES,outcome
1,O=C(N/N=C/c1cccs1)c1n[nH]c2c1CCCC2,inactive
2,COc1cc2oc(=O)cc(-c3ccc(-c4ccc(N(C)C)cc4)cc3)c2c(OC)c1OC,inactive
3,COc1ccc(C=Cc2ccc3ccccc3n2)c(OC)c1,inactive
4,COc1ccc(C(=O)NCCNc2nc3cc(C)c(C)cc3cc2C)cc1,inactive
5,O=C(c1sc2cc([N+](=O)[O-])ccc2c1Cl)N1CCOCC1,inactive
6,O=C(N/N=C/c1sc2ccccc2c1O)c1cccc2ccccc12,inactive
7,COc1cccc(C(=O)CC(=O)C(=O)Nc2ccc(C)cc2Cl)c1,inactive
8,COc1ccc(NC2=NCC(Cc3ccc(Br)cc3)S2)cc1 (stereo not drawn),inactive
9,O=C(O)c1ccc(C=NNC(=O)c2cccc3ccccc23)cc1,inactive
10,O=C(N/N=C/c1ccc(O)cc1O)c1ccc(CN2C(=O)c3cccc4cccc2c34)cc1,inactive
11,O=c1oc2ccccc2c(O)c1/C=N/c1ccccn1,inactive
12,Cc1nnc(NC(=O)CSc2nnc(Cc3cccn3C)n2CCc2ccccc2)s1,inactive
13,COc1ccc(O)c(/C=N/NC(=O)c2ccc(OCc3cccc(Br)c3)cc2)c1,inactive
14,Cc1cccc(/C=N/NC(=O)CNc2cccc3ccccc23)n1,inactive
15,CCOc1ccc(OCc2cccc(C(=O)N3CCCC3)c2)cc1,inactive
16,O=C(O)c1c2c(nc3ccccc13)/C(=C/c1ccc(O)cc1)CC2,inactive
17,O=[N+]([O-])c1ccc(O)c(/C=N/Nc2ncnc3c2cnn3-c2ccccc2)c1,inactive
18,COc1cccc(/C=N/Nc2ncnc(Cl)c2N)c1O,inactive
19,O=C(/C=C/Nc1cccc(C(F)(F)F)c1)C(F)(F)F,inactive
20,CSc1ccccc1OCc1cc(C(=O)N2CCC[C@H]2C(N)=O)no1,inactive
21,Cc1ccc(C(=O)Nc2ccc3ncccc3c2)cc1,inactive
22,Cc1nnc(SCC(=O)N2CCC(c3noc4ccc(F)cc34)CC2)s1,inactive
23,NC(=O)c1sc2nc3c(c(-c4cccs4)c2c1N)CCCCC3,inactive
24,O=C1c2ccccc2C(O)N1Cc1ccccc1 (stereo not drawn),inactive
25,S=C1SCN(Cc2ccccc2)CN1Cc1ccco1,inactive
